Rows were chosen to be rich in hits. Some 4.7% of all compounds tested hit in one or more screens of this group.
DSG3 Ab inh – inhibitors of pemphigus antibody binding to DSG3, primary screen, biochemical, bead-based, flow cytometry, scFv-GFP. Desmoglein-3 (Homo sapiens), P32926. DSG3-coupled beads, scFv-anti-DSG3-GFP binding; active compounds read low. binding (percent of control), % at 10 µM. hit rate 0.48% among 310,000. AID 588358, 2011;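 active = binding more than 3 SD below its plate's average and above zero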;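 also: hits lower antibody fragment binding to DSG3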
ADAM17 inh – ADAM17 inhibitors, primary screen, biochemical, QFRET. inhibition, % at 6.95 µM. AID 720648, 2013. hit rate 0.83% among 370,000. recombinant ADAM17, EDANS/DABCYL FRET peptide cleavage;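 active = inhibition above the mean of compounds lying between control limits plus 3 SD, set per campaign, cut at about 8.5% in these data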;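 also: 0% = DMSO-only wells as the low control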
Target sequence (P78536 215-824 limits assumed): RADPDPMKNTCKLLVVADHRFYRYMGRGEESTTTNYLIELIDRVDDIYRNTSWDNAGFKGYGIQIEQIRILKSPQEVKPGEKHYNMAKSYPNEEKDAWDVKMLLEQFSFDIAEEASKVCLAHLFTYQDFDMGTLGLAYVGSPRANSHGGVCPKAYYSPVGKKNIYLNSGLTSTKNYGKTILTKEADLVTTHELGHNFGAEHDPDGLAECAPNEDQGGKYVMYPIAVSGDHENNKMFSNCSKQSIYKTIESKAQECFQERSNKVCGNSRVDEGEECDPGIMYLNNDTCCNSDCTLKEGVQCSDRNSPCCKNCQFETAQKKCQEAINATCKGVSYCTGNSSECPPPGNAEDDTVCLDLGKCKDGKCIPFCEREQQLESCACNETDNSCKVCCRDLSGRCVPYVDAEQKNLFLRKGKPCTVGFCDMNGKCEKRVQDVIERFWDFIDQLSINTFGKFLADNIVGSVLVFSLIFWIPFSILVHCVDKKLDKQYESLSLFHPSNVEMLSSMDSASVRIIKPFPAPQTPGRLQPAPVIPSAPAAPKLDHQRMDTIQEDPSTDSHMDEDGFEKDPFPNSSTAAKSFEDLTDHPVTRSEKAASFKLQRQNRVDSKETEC
ADAM10 inh – human ADAM10 inhibitors, primary screen, biochemical, QFRET, HTS; Disintegrin and metalloproteinase domain-containing protein 10 (Homo sapiens), O14672; recombinant ADAM10, EDANS/DABCYL FRET peptide cleavage, 3 h; inhibition, % at 7 µM; hit rate 0.62% among 370,000;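 active = inhibition above a per-campaign cutoff equal to the mean of compounds falling between control-based bounds plus 3 SD, cut at about 20% in these data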;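 also: 0% = DMSO wells while the 100% control is not disclosed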
proKLK7 act – proKLK7 zymogen activators, primary screen, biochemical, fluorescence intensity. purified proKLK7, EDANS-DABCYL substrate fluorescence; 100% is mature enzyme control, 0% vehicle. activation, % at 7 µM. AID 652039, 2013. hit rate 0.9% among 370,000;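 active = activation above the mean of all tested compounds plus 3 SD, computed per campaign excluding outliers beyond control limits, cut at about 13% in these data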
MPTP block – mitochondrial permeability transition pore inhibitors, primary screen, biochemical, isolated mouse mitochondria, absorbance; Ca2+ swelling absorbance, 30 min; inhibition, % at 10 µM; hit rate 1.4% among 360,000; AID 602449, 2012;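 active = inhibition of 50% or more, scaled per plate between neutral and stimulator controls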;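 also: 0% = DMSO wells given calcium and 100% = 1 mM EGTA wells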
rCAG binder – binders of r(CAG) RNA repeats, primary screen, biochemical, fluorescence; r(CAG) RNA repeat, TO-PRO-1 dye displacement fluorescence; inhibition, % at 3 µM; hit rate 1.3% among 370,000; AID 651821, 2012;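 active = inhibition above the plate cutoff, the mean of all test compounds on that plate plus 3 SD, cut at about 35% in these data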;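 also: 0% = DMSO alone and 100% = 100 µM mitoxantrone as full dye displacement; higher means more dye released from RNA so lower well fluorescence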
ADAM10 confirm – human ADAM10 inhibitors, confirmation, biochemical, QFRET, triplicate. shares compounds with ADAM10 inh. ADAM10 QFRET peptide cleavage, EDANS fluorescence. inhibition, % at 6.95 µM. hit rate 1% among 2,100. AID 743208, 2013;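 active = inhibition above about 20% chosen separately for each screening run, limit read from the data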;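 also: 0% = DMSO wells and 100% = marimastat wells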
ADAM17 ctr – ADAM17 inhibitors, counter-screen for ADAM10 exosite inhibitor project, biochemical, QFRET, high throughput | shares compounds with ADAM10 inh | ADAM17 QFRET peptide cleavage, EDANS fluorescence | inhibition, % at 6.95 µM | hit rate 0.5% among 2,100;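 active = mean triplicate inhibition above the solvent-only control wells' mean plus 3 SD, cut at about 12% in these data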;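 also: 0% = DMSO wells and 100% = marimastat wells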
Active calls of the source: *; · = no result shown.

SMILES	DSG3 Ab inh	ADAM17 inh	ADAM10 inh	proKLK7 act	MPTP block	rCAG binder	ADAM10 confirm	ADAM17 ctr
COCc1cc(N2CCN(C(=O)OC(C)(C)C)C[C@H]2C)ccc1N1CC[C@@H](O)C1	·	-6	-11	0	·	11	·	·
Cc1cc(=O)[nH]c(SCC(=O)Nc2ccc(F)cc2)c1C#N	103	-1	3	0	6	5	·	·
O/N=C(/c1ccc(F)cc1)C1CC1c1c(F)cccc1Cl (stereo not given)	93	4	26*	0	1	7	3	1
COc1ccc(NC(=O)c2cc(-c3cc(C)cc(F)c3)n[nH]2)cc1OC	·	8	26*	-1	3	6	0	0
CCCNC(=O)NC(=O)COC(=O)c1cccc(NS(=O)(=O)c2ccc(F)c(F)c2)c1	84	-3	6	-1	2	13	·	·
O=c1c2ccccc2c(-c2ccc(O)cc2)nn1-c1cccc(C(F)(F)F)c1	100	12*	21*	-3	23	8	6	2
COc1ccc(-c2cc(C(=O)OCC(=O)c3c(N)n(C)c(=O)n(C)c3=O)c3ccccc3n2)cc1	116	-14	-34	1	-9	0	·	·
Cc1[nH]c2ccc(C(=O)OC(C)C(=O)NC3(C#N)CCCCC3)cc2c1C (stereo not given)	104	-1	0	1	-1	12	·	·
CCc1cc2c(=O)c(-c3nc4ccccc4[nH]3)coc2c(CN2CCCCC2C)c1O (stereo not given)	104	-6	-9	-1	2	16	·	·
CC(C)N1CCC(C)(C(=O)Nc2cccc(Oc3ccccc3)c2)C1 (stereo not given)	·	-5	-1	-1	2	0	·	·
Nc1ccc2nc(SCc3ccccc3F)sc2c1	105	3	5	1	2	4	·	·
Fc1ccccc1NC(=S)NNc1ncc(C(F)(F)F)cc1Cl	69	5	21*	0	5	4	2	1
CN(NC(=O)C(=O)NCc1ccco1)C(=O)NC1CCCCC1	·	-2	-2	1	·	2	·	·
COc1ccc(/C=C2\SC(=S)N(N3CCOCC3)C2=O)c(OC)c1	111	-3	-3	-1	3	1	·	·
COc1ccc(CNC(=O)CN(C(=O)c2csnn2)c2cccc(C(C)=O)c2)cc1	110	-4	2	0	0	0	·	·
O=C(NCc1ccc2c(c1)OCO2)c1ccc(CSCc2ccccc2Cl)o1	98	7	23*	1	3	1	8	4
O=C(CCC(=O)N1CCN(S(=O)(=O)c2ccc(Cl)cc2)CC1)Nc1ccc2ccccc2c1	104	6	22*	0	3	3	5	2
Cc1cc2oc(=O)cc(CN3CCOCC3)c2cc1C(C)C	104	-3	-10	-1	0	-6	·	·
CC(=O)c1ccc(NC(=O)COC(=O)c2ccccc2N=Nc2ccc(N(C)C)cc2)cc1	106	8	22*	0	0	7	1	1
C[C@@H](O)C(C(=O)N1CCNCC1)n1cc([C@@H](N)CCCCN)nn1 (stereo not given in full)	102	3	22*	0	1	3	3	0
CCC(C)CNC(=O)CSc1nnc(-c2cccnc2)n1C1CCCCC1 (stereo not given)	·	-1	-4	0	·	0	·	·
Cn1c(=O)c2c(nc(N3CCCCC3)n2CC(O)COc2ccccc2)n(C)c1=O (stereo not given)	152	0	21*	-1	0	-6	-1	0
CC(C)CC1C(=O)N(Cc2cn(CC3CCCCC3)nn2)CCS(=O)(=O)N1Cc1ccc(-c2cccc(CO)c2)cc1 (stereo not given)	·	7	25*	0	-1	8	3	2
O=C(COc1ccccc1C(=O)NCc1ccccc1)Nc1ccc(I)cc1	·	-2	-1	-1	·	11	·	·
N#Cc1c(N)[nH]c2ccc(Sc3ccccc3)cc12	116	1	25*	0	46	11	3	2
SMILES	DSG3 Ab inh	ADAM17 inh	ADAM10 inh	proKLK7 act	MPTP block	rCAG binder	ADAM10 confirm	ADAM17 ctr
Cc1cccc(NC(=O)CCCN=C2NS(=O)(=O)c3ccccc32)c1C	88	-5	56*	0	0	0	0	-1
COc1ccccc1C(=O)Nc1ccc(C)cc1C(=O)c1ccccc1	103	7	21*	0	0	2	1	1
CC(C)(C)c1nn(-c2ccccc2)c2[nH]c(=O)c(C=O)cc12	125	-2	78*	0	0	3	5	2
CN1CCc2nc3ccccc3c(C(=O)OCC(=O)N(CCC#N)c3ccccc3)c2C1	118	-27	-65	-5	-1	1	·	·
COc1ccc(S(=O)(=O)N2CCN(CC(=O)c3ccc(O)c(O)c3)CC2)cc1	104	-2	22*	1	0	10	2	0
COc1cc(OC)cc(C(=O)N[C@H](C(=O)OCC(=O)Nc2ccc(C(C)C)cc2)C(C)C)c1	87	4	21*	0	8	0	7	2
Cc1occc1C(=O)N/N=C/c1ccc(OCc2ccccc2)cc1	·	1	21*	-1	-2	3	0	0
COc1ccc(NC(=O)c2ccccc2-c2ccccc2C(=O)O)cc1	102	-7	-10	1	0	2	·	·
COc1ccc(C2C(C#N)=C(SC)NC3=C2C(=O)CC(C)(C)C3)cc1 (stereo not given)	94	-13	-35	1	3	1	·	·
O=C1Nc2ccc(S(=O)(=O)N3CCCCCC3)c3cccc1c23	·	-29	-108	2	1	5	·	·
C=CCn1c(O)c(C2=c3ccccc3=NC2=O)c2ccccc21	96	1	4	0	-1	21	·	·

High-throughput results: PubChem, several laboratories
